Source: PubChem BioAssay

Assay: change in splice reporter luminescence, either direction, cell-based, HEK293, spliceosome inhibition project, primary screen (AID 1101);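 also: HEK293 cells carrying a splicing-competent luciferase reporter gene; test concentration not given here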
Details: HEK293 splicing luciferase reporter, 24 h, higher = more signal, called active from +8 up or from −8 down

z-score, inactive:
O=C1C2C=CC(C(O)C3CC=CCC3)N(Nc3ccccc3)C2C(=O)N1c1ccccc1 (stereo not drawn) -0.225
[N-]=[N+]=Nc1ccccc1C[C@@]1(C(=O)N2CCOCC2)N=C(c2ccc(OCCCO)cc2)O[C@@H]1c1ccccc1 -0.818
CCC#CCN(Cc1ccccc1Br)[C@H](/C=C/C1CC1)[C@@H](O)Cc1ccccc1 -0.739
Cc1ccc(F)cc1S(=O)(=O)N[C@@H]1CCN(Cc2ccc(Br)cc2)C1 -1.12
CC1CC/C=C\[C@H]2OC34C=CCN(C(C)C)C(=O)[C@H]3N(CCO)C(=O)[C@@H]4C2C(=O)O1 (stereo partly drawn) 0.459
CCOC(=O)C[C@H]1[C@H](OC(=O)c2cc3ccccc3oc2=O)[C@@H](NC(=O)CC(C)C)c2cc(OCCCO)ccc2N1C(=O)c1ccc2ccccc2n1 0.0136
[N-]=[N+]=Nc1ccccc1C[C@]1(C(=O)NCCN2CCOCC2)COC(c2ccc(OCCCO)cc2)=N1 -0.388
COC(=O)[C@]1(CCS(=O)(=O)c2ccccc2)N=C(c2ccc(OCCCO)cc2)O[C@@H]1c1ccccc1N=[N+]=[N-] -0.571
COc1ccc(CCNC(=O)[C@@H]2c3ccccc3C(=O)N(C3CCCCC3)[C@H]2c2ccc(CO)cc2)cc1 0.43
O=C(NCc1ccc(F)cc1)[C@H]1C[C@H]2C(=O)NCC(=O)N2[C@H]1c1ccc(O)cc1 -0.12
CC(c1ccccc1)C(O)C1C=CC2C(=O)N(C)C(=O)C2N1Nc1ccccc1 (stereo not drawn) 1.31
COc1ccc(C#Cc2ccc3c(c2)[C@]2(C(=O)N3)[C@H](c3ccc(O)cc3)N3[C@H](c4ccccc4)[C@H](c4ccccc4)OC(=O)[C@H]3[C@@H]2C(=O)Nc2nc3ccccc3s2)cc1 -0.793
CC1=C2[C@@H](CCc3ccccc3)OB(O)C[C@@H]2[C@@H]2C(=O)N(C)C(=O)[C@@H]2C1 0.305
COc1cccc(C)c1NC(=O)O[C@H]1[C@H](OC(=O)Nc2ccc3c(c2)OCO3)[C@@H](OC(=O)Nc2ccc3c(c2)OCO3)[C@@H](OC)O[C@@H]1CO -0.23
CC(C)N1C(=O)c2ccccc2[C@@H](C(=O)NCCN2CCOCC2)[C@@H]1c1ccc(CO)cc1 -0.141
CCCCN1CC=CC23O[C@@H]4/C=C\CCCOC(=O)C4[C@H]2C(=O)N(CCO)[C@@H]3C1=O (stereo partly drawn) -0.817
CCCNC(=O)[C@@]1(C)c2ccccc2C(=O)N(c2ccc(C)cn2)[C@H]1c1ccc(CO)cc1 0.756
N#Cc1ccc(NN2C(C(O)c3ccc(Br)cc3)C=CC3C(=O)N(c4ccccc4)C(=O)C32)cc1 (stereo not drawn) -0.699
O=C(O)[C@@H]1[C@@H]2C(=O)N(c3ccccc3)C(=O)[C@@H]2C[C@@H]1Sc1ccccc1 0.393
CCCNC(=O)[C@@H]1c2ccccc2C(=O)N(Cc2ccc(OC(F)(F)F)cc2)[C@H]1c1ccc(CO)cc1 0.0883
COCCOC(=O)N1C(=O)[C@@]2(c3cc(C#CCCO)ccc31)[C@H](c1ccc(OCCO)cc1)N1[C@H](c3ccccc3)[C@H](c3ccccc3)OC(=O)[C@H]1[C@@H]2C(=O)Nc1nc2ccccc2s1 1.06
CN(C)C(=O)[C@]1(CCC(=O)OC(C)(C)C)N=C(c2ccc(OCCCO)cc2)O[C@@H]1c1ccccc1CN=[N+]=[N-] -0.561
CCCC=C(CCC)[C@@H](NS(=O)(=O)c1ccc(C(F)(F)F)cc1)c1ccccc1 -0.172
CCCCC(CC)C(O)C1C=CC2C(=O)N(C)C(=O)C2N1Nc1ccccc1 (stereo not drawn) 1.48
COC(=O)c1c(CC[C@@H](CO)NC(=O)N2CCC[C@H]2Cn2cc(C3(O)CCCCC3)nn2)oc(C(C)=O)c1C(=O)OC -0.503
C=CC[C@]1(C(=O)N2CCCCC2)N=C(c2ccc(OCCCO)cc2)O[C@H]1c1ccccc1CN=[N+]=[N-] -0.234
COC(=O)[C@@]1(Cc2ccccc2)[C@H]2c3cc(C(=O)N4CCCC4)n(CCc4ccccn4)c3C[C@H]2CN1C(=O)c1ccccc1 -2.09
C=CCNC(=O)[C@@H]1[C@H]2C(=O)O[C@H](c3ccccc3)[C@H](c3ccccc3)N2[C@H](c2ccc(O)cc2)[C@@]12C(=O)N(C(=O)OCCOC)c1ccc(C#CC3=CCCCC3)cc12 -1.19
